In the library only some 19% were active in any assay of this set; here they are far more common.
DT40 TDP1 CPT = DT40-hTDP1 cell growth loss with CPT | chicken DT40 Tdp1-/-;hTDP1 cells + 20 nM CPT, ATP luminescence, 48 h | Potency, µM (series often up to 46.2 µM), without a hit: at the highest dose activity change, negative = growth inhibition, usual class: inhibitors | 12% of 420,000 active | AID 686979; note: potency is the fitted concentration of half-maximal effect; nearly all actives have a fitted effect of over 55% in size
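Chicken DT40 Tdp1-/- cells stably complemented with human TDP1 were seeded at 400 cells/well in medium containing 20 nM camptothecin, exposed to pin-transferred compounds, and grown at 37 °C for at least 48 hr. Viability was read as ATP luminescence.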
TDP1 inh = inhibitors of human tyrosyl-DNA phosphodiesterase TDP1. Q9NUW8. recombinant TDP1, AlphaScreen DNA substrate cleavage. Potency, µM (highest dose often 130 µM), inactives show at the top dose activity change, negative = inhibition, hits mostly inhibitors. 0.28% of 350,000 active. AID 485290; note: potency is the fitted concentration of half-maximal effect; nearly all actives have a fitted effect of over 40% in size
Target sequence (Q9NUW8 whole entry, looked up): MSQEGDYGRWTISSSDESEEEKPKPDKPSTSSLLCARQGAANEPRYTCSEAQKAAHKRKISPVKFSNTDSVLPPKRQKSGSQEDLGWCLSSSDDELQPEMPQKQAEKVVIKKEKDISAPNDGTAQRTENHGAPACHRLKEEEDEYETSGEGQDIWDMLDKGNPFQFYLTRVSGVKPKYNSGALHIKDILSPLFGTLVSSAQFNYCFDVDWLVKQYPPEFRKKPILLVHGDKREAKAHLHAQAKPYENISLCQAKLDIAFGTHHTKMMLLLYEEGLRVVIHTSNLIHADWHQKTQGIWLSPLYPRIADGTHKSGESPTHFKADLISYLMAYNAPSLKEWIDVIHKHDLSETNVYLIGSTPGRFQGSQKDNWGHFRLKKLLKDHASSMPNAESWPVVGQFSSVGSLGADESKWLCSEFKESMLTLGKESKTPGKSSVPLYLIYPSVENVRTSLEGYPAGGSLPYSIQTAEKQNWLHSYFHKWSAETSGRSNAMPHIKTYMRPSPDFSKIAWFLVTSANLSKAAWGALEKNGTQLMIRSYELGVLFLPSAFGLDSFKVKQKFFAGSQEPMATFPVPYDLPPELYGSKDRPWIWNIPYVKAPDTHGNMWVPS
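AlphaScreen read-out: signal falls as enzyme removes the 3' tyrosine-FITC from a 5'-biotinylated DNA oligo (15 nM, 5 min, RT). Enzyme was E. coli-made recombinant Tdp1 at 1 nM, exposed to compound for 15 min beforehand; beads 10 ug/ml, 10 min.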
TDP1 cell noCPT = qHTS for Inhibitors of human tyrosyl-DNA phosphodiesterase 1 (TDP1): qHTS in cells in absence of CPT | 15% of 420,000 active | AID 686978, 2013 | Potency, µM (top dose mostly 46.2 µM), without a hit: at the top dose activity change, negative = growth inhibition, hits mostly inhibitors | DT40 Tdp1-/- hTDP1 cells, no CPT, ATP luminescence, 48 h; note: potency is the fitted concentration of half-maximal effect; nearly all actives have a fitted effect of over 55% in size
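Chicken DT40 Tdp1-/- cells stably complemented with human TDP1 were seeded at 400 cells/well with DMSO in place of 20 nM camptothecin. After compound pinning, cells grew at least 48 hr at 37 °C; viability read by CellTiter-Glo luminescence.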
Giardia kill = Giardia lamblia killing | Giardia lamblia trophozoite viability | activity change, % at 7.66 µM, hits read low | 0.15% of 340,000 active | AID 540267; in the data active = activity change below about -80%; inconclusive = between about -30% and that limit;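 note: parasites exposed to compound for two days anaerobically before the ATP read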
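Luminescence from cellular ATP indicates surviving trophozoites (100 cells/well) following 48 hrs anaerobic compound treatment at 37 deg C; signal develops 15-30 min at room temperature.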
ELG1 repair inh = inhibitors of ELG1-dependent DNA repair in HEK293T cells; HEK293T ELG1-luciferase reporter, luminescence, 16 h; DNA damage induced by 5-fluorouridine; Potency, µM (highest dose often 46.1 µM), without a hit: at the highest dose activity change, negative = inhibition, most hits filed as inhibitors; 2.3% of 330,000 active; note: potency is the fitted concentration of half-maximal effect; nearly all actives have a fitted effect of over 55% in size
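DMSO vehicle served as the neutral condition. Each well held 2,000 cells given 5-fluorouridine plus compound; after 16 hr at 37 °C/5% CO2, ONE-Glo was added and luciferase measured 30 min later.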
IL1B secr inh = inhibitors of inflammasome signaling (IL-1 beta secretion); THP-1 LPS/ATP IL-1B secretion, AlphaLISA, 16 h; active compounds read low; activity change, % at 57.5 µM; 4.7% of 360,000 active; AID 743279; in the data active = activity change below about -50%; inconclusive = mostly about -30% to -49%
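Secreted IL-1B measured by AlphaLISA bead assay after 16 h compound exposure of THP-1 cells; compounds (final up to 57.5 uM) added 1 h before LPS (250 ng/mL) and ATP (1.25 mM) stimulation; lower signal means less secretion.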
The depositor's hits bear a star; i = inactive; ? = inconclusive; . = no result given; ! = a repeat was not active; [ ] = another dose, or the depositor's remark. Unless noted, calls come from the whole dose curve; as a rule, active = well fitted curve in the direction sought with a large enough effect; inconclusive = small, poorly fitted or top-dose-only effect, or another doubt; inactive = no such curve, though single readings can be large; an effect the other way counts as inactive or inconclusive. % is set by controls: 0 for no effect and ±100 for the full control effect.

SMILES	DT40 TDP1 CPT	TDP1 inh	TDP1 cell noCPT	Giardia kill	ELG1 repair inh	IL1B secr inh
CCN(C(=O)c1c(C)cc(=O)oc1C)c1ccc2c(c1)OCO2	-5.5%	-1.0%	-15.9%	-0.2	1.4%	9.9
Cc1ccc(S(=O)(=O)N2CC(C(=O)O)=CC[C@H]2c2ccc(Cl)cc2)cc1	1.8%	-2.1%	-16.3%	?	8.1%	2.9
O=c1c(S(=O)(=O)c2ccc(Cl)cc2)cn(Cc2cccc(F)c2)c2ccc(F)cc12	?	1.9%	?	?	-15.3%	0.0
Cc1ccc(NC(=O)c2ccc3c(c2)OCCO3)cc1C	-9.7%	4.5%	?	-17.6	?	-50.1*
Cc1ccccc1CN1CCc2nc(N3CCN(c4ncccn4)CC3)ncc2C1	?	6.2%	20.6µM*	.	.	.
COc1cccc(O)c1CN1CCC(C(=O)Nc2ccc(-c3cccc(C)c3)cc2)CC1	?	5.6%	16.4µM*	0.3	?	-95.0*
CC[C@@H]1C=C(C(=O)O)[C@H](c2ccc(OC)c(OC)c2)N1S(=O)(=O)c1ccc(C)cc1	-5.7%	-0.2%	-2.9%	-1.2	1.8%	32.5
CCOc1ccc2c(c1)C(=NNC(=O)c1ccncc1)c1cc(OCC)ccc1-2	3.66µM*	4.4%	5.17µM*	-5.1	?	63.8
CN(C(=O)CSc1nc(N)cc(N)n1)C1CCS(=O)(=O)C1 (centres undefined)	0.7%	1.2%	-0.6%	5.3	-1.9%	1.0
CCc1ccc(CCOc2ccc(CC3SC(=O)NC3=O)cc2)nc1 (centres undefined)	20.6µM*!	13.4%	?	5.2	.	62.2
Clc1ccc(N=C2SCCS2)cc1	-5.0%	.	-5.9%	40.0	?	-3.0
O=C(Cc1cccc(NC(=O)C2CCCN(C(=O)C3CCC3)C2)c1)Nc1ccc(C(=O)N2CCOCC2)cc1 (centres undefined)	-26.2%	.	-16.7%	?	.	-11.9
CCN(CC)CCCNc1nc2cc(OC)c(OC)cc2c2nc(-c3ccccc3)nn12	20.6µM*	2.3%	5.17µM*	-12.6	-1.3%	-88.1*
Cn1cnc([N+](=O)[O-])c1Oc1cccc2ccccc12	?	4.3%	29.1µM*	-4.4	-13.0%	.
COc1cccc(-c2cccc(NC(=O)C3CCN(Cc4cccc(C)n4)CC3)c2)c1	-18.0%	0.7%	-6.5%	36.7	2.3%	-8.6
Cc1cc(S(=O)(=O)NC2CCCCC2)ccc1OCC(=O)N1CCOCC1	-28.2%	4.6%	-21.6%	0.0	-19.6%	6.5
CCCn1c(N)c(C(=O)CN2CCc3ccccc3C2)c(=O)n(C)c1=O	0.8%	-2.7%	-27.0%	8.5	10.4%	23.2
COc1ccc(S(=O)(=O)N2CCOCC2)cc1NC(=O)CCCSc1ccccc1	-29.8%	.	0.3%	.	.	0.0
CCc1cc2c(N=Nc3c(O)[nH]c4ccccc34)ncnc2s1	18.4µM*	0.0%	20.6µM*	-6.9	8.7%	11.9
COc1nn(CC(=O)N2N=C(C(F)F)CC2(O)C(F)F)cc1[N+](=O)[O-] (centres undefined)	0.9%	4.2%	-22.3%	15.3	12.6%	19.8
COc1ccccc1N1CCN(c2ncnc3c2c(-c2ccccc2)cn3-c2cccc(C)c2)CC1	18.4µM*	2.6%	?	.	.	.
CCN(CC)CCCNC(=O)c1nn(-c2ccc(C)cc2)c(=O)c2c1c1ccccc1n2C	?	4.7%	?	.	.	.
Cc1ccc(OCCSc2nc3ccc(NC(=O)c4cccs4)cc3s2)cc1	-24.4%	-2.6%	-25.3%	.	.	.
CCOc1ccc(-c2cn3c(n2)sc2cc(C(=O)NCCc4ccc(OC)cc4OC)ccc23)cc1	-20.9%	-6.8%	?	.	.	.
O=C(CNC(=O)c1ccc2c(c1)OCCO2)N/N=C/c1cccc(Br)c1	-21.2%	0.0%	?	-18.8	8.4%	-14.9
SMILES	DT40 TDP1 CPT	TDP1 inh	TDP1 cell noCPT	Giardia kill	ELG1 repair inh	IL1B secr inh
CCCCCCN1CCN(C2CN(Cc3cn(Cc4cc(C)cc(C)c4)nn3)S(=O)(=O)C2)CC1 (centres undefined)	?	.	16.4µM*	.	.	?
COc1cccc(CSc2nnc(-c3ccncc3)n2N)c1	2.9%	.	-0.5%	-4.5	-0.4%	4.4
C/C(=N\NC(=O)c1ccc(Cn2cc(Br)cn2)o1)c1cccc(NC(=O)C(C)C)c1	3.0%	4.7%	?	-8.9	5.8µM*	-25.1
CCN(CC)CC(O)CNc1ccnc2c(Cl)ccc(Cl)c12 (centres undefined)	5.6%	.	-6.2%	0.8	.	-66.0*
O=C(NCCc1ccc(Cl)cc1Cl)c1cccnc1	?	1.7%	-20.4%	3.1	0.4%	7.4
CCOc1cc(CNCc2ccccc2)ccc1OCC(=O)NC1CCCCC1	18.4µM*	4.8%	16.4µM*	13.9	-7.7%	-5.7
CCc1nc2c(OCCOc3ccc(F)cc3)cccn2c1N(C)C(=O)c1ccc(C)cc1	?	.	14.6µM*	.	.	-60.5*
CCOC(=O)N1CCN(C(=O)COc2cccc3c2CCN(CC)C3=O)CC1	-7.1%	4.9%	-9.9%	13.9	-1.5%	6.1
COC(=O)CNC(c1ccccc1)c1cc(Br)ccc1NC(=O)CCN1CCOCC1 (centres undefined)	2.59µM*	2.7%	1.64µM*	3.8	6.1%	-55.4*
CCCCOc1ccc(C(C)NC(=O)C2CCCN(S(=O)(=O)CCC)C2)cc1 (centres undefined)	11.6µM*	0.0%	16.4µM*	-29.5	-17.6%	0.9
COc1ccc(CCC(=O)NCC(c2ccco2)N2CCc3ccccc32)cc1 (centres undefined)	18.4µM*	.	23.1µM*	-2.9	?	-7.5
CN1C(=O)C(O)(C2COC(C)(C)CC2=O)c2ccccc21 (centres undefined)	14.6µM*	3.0%	9.2µM*	2.0	1.4%	31.6
O=c1[nH]cnc2onc(-c3ccc(F)cc3)c12	15.2%	.	-27.4%	2.4	-7.1%	14.7
CCc1nc2cc(C(=O)N3CCCN(C=O)CC3)cc(NC(=O)c3ccccc3OC)c2n1C	15.0%[9.04 µM]	.	-11.7%	.	.	.
COC(=O)c1ccc(Oc2nc(Nc3ccccc3)nc(N(C)C)n2)cc1	?	5.5%	20.6µM*	12.7	?	-0.7
Cc1nonc1C1CCCN1Cc1nc(-c2ccccc2Cl)oc1C (centres undefined)	?	0.0%	14.6µM*	-12.6	3.0%	23.9
COC(CNc1ncnc2sc(-c3ccccc3)cc12)OC	?	.	?	-28.0	-3.7%	?
O=C(NCCc1nc2ccccc2n1Cc1ccc(Cl)cc1Cl)c1ccco1	1.84µM*	4.9%	1.84µM*	.	.	.
CCN(CC)CCCNc1nc2cc(OC)c(OC)cc2c2nc(-c3cccnc3)nn12	14.6µM*	4.5%	13µM*	0.8	-17.1%	-90.2*

Screening data (PubChem BioAssay)
